Out of some 340,000 compounds screened, about 2,500 (0.74%) were called active.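 How the source made its calls: active means inhibition above about 55% (limit read from the data); inactive means the rest.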 Only a selection was taken, and actives are over-represented in it overall.
Assay: Gli-Sufu pathway antagonists, primary screen, luciferase luminescence, Sufu-KO-LIGHT cells, uHTS (AID 588413);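 further: 0% = DMSO-treated cells and 100% = wells with medium but no cells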
Conditions: Sufu-KO-LIGHT fibroblasts, Gli luciferase reporter luminescence; at 5 µM; stronger effect = higher value

Row | SMILES | inhibition
1 | N#Cc1ccsc1NC(=O)CN1CCN(S(=O)(=O)c2cc(Cl)ccc2Cl)CC1 | 1.78% (inactive)
2 | Cn1cc(S(=O)(=O)Nc2ccc(Cl)cc2Cl)c(=O)n(C)c1=O | 1.79% (inactive)
3 | C=CCNC(=O)COc1coc(CN2CCN(Cc3ccccc3)CC2)cc1=O | 3.43% (inactive)
4 | CCN(CC)CCCN=Cc1c(O)n(-c2ccc(C)cc2)c(=O)c2ccccc12 | -0.11% (inactive)
5 | Cc1c(NC(=O)CSc2cccc3cccnc23)c(=O)n(-c2ccccc2)n1C | 8.55% (inactive)
6 | COc1ccc(OC)c(C2C3=C(N=c4s/c(=C\c5cccc(O)c5)c(=O)n42)c2ccccc2CC3)c1 (stereo not given) | -4.15% (inactive)
7 | CCC(=C/c1sc2ccc3ccccc3c2[n+]1C)/C=C1\Sc2ccc3ccccc3c2N1C | 64.2% (active)
8 | CCn1cc(-c2cc(C(=O)O)on2)c(C)n1 | -4.15% (inactive)
9 | O=C(c1snnc1-c1ccccc1)N1CCOCC1 | 9.83% (inactive)
10 | COc1ccc(N(CC(=O)Nc2ccc(F)c(F)c2)S(=O)(=O)c2c(C)[nH]c(=O)[nH]c2=O)cc1 | -1.05% (inactive)
11 | O=C1/C(=C\Nc2ccccc2)CCN1c1ncccn1 | -39% (inactive)
12 | O=c1c2ccccc2nc2n1C(CSCc1ccccc1)CS2 (stereo not given) | 41.5% (inactive)
13 | O=C1[C@@H](c2ccccc2)[C@@H](c2ccccc2)N1c1cccnc1 | 7.59% (inactive)
14 | O=C(CSc1cccc2cccnc12)N/N=C/c1cccnc1 | 71% (active)
15 | COCCn1c(CN(Cc2ccccc2)Cc2ccccc2)nc2c1c(=O)n(C)c(=O)n2C | 9.35% (inactive)
16 | COc1ccc(C(=O)NC2CC(C)(C)Cc3c2cnn3-c2ccccc2)c(OC)c1 (stereo not given) | 14% (inactive)
17 | COc1ccc(CS(=O)/C(Cl)=C(/Cl)C(=O)Nc2ccc(OC)nc2)cc1 (stereo not given) | 68.1% (active)
18 | c1ccc(-n2nnnc2NC2CCCCCC2)cc1 | 8.53% (inactive)
19 | O=C(N/N=C/c1ccccn1)C12CC3CC(CC(C3)C1)C2 | -2.98% (inactive)
20 | CN1CCN(C(=O)/C(=C\c2ccc3c(c2)OCO3)NC(=O)c2cccs2)CC1 | -0.95% (inactive)
21 | COc1cc2ccccc2cc1C(=O)N1CCOCC1 | -5.57% (inactive)
22 | O=C(c1cccs1)N(Cc1cc2ccccc2[nH]c1=O)CC1CCCO1 (stereo not given) | 20.4% (inactive)
23 | COc1cccc2c1C(=O)c1c(O)c3c(c(O)c1C2=O)CC(O)(C(C)=NNC(=O)c1ccc(Cl)c(Cl)c1)CC3OC1CC(N)C(O)C(C)O1 (stereo not given) | 71.2% (active)

Row | SMILES | inhibition
24 | CCCCOc1ccc(NC(=O)CSCC(=O)OCC)cc1 | 0.02% (inactive)
25 | CC(=O)OC(C)C[N+](C)(C)C (stereo not given) | 15.8% (inactive)
26 | COc1cccc(/C=N/Nc2ncc(C(F)(F)F)cc2Cl)c1O | 59.1% (active)
27 | O=C(COc1cccc(Cl)c1)NCc1ccccc1 | 5.34% (inactive)
28 | COc1ccc(-c2cn3ccc(C)cc3n2)cc1 | -72% (inactive)
29 | COc1ccc(-n2c(Cc3cccn3C)nnc2SCC(=O)Nc2cc(C)cc(C)c2)cc1 | 0.63% (inactive)
30 | COc1ccc(CC(=O)NC(C)c2ccc(Cl)c(Cl)c2)cc1S(=O)(=O)N1CCOCC1 (stereo not given) | -4.33% (inactive)
31 | COc1ccccc1-c1nnc2n1N=C(c1ccc(OC(F)F)c(OCC3CC3)c1)CS2 | 23.1% (inactive)
32 | Cn1c(CCN2CCCC2)nc2cc(NS(=O)(=O)c3ccccc3)ccc21 | 12.8% (inactive)
33 | O=C(CS(=O)(=O)c1cn(Cc2cccc(F)c2)c2ccccc12)N1CCCCC1 | 9.01% (inactive)
34 | Cc1ccc(S(=O)(=O)N(Cc2cc3ccccc3[nH]c2=O)CC2CCCO2)cc1 (stereo not given) | 64.1% (active)
35 | CCCCNc1nc2c(c(=O)n(C)c(=O)n2C)n1Cc1cccc(OC)c1 | 73.1% (active)
36 | COc1ccc(OC)c(Cc2nnc(CCC(=O)NC3CCCC3)o2)c1 | -18.7% (inactive)
37 | O=C(Nc1ccccc1C(=O)Nc1ccncc1)c1ccc([N+](=O)[O-])cc1 | -25.8% (inactive)
38 | C=CCC1(CC=C)CCCN1C(=O)c1cc(COc2ccc(-n3cncn3)cc2)on1 | 77.8% (active)
39 | CCN(CCO)C(=S)Nc1cc(C(=O)OC)ccc1C(=O)OC | 96.9% (active)
40 | CC(=O)c1cc(NC(=O)c2ccccc2)c(=O)oc1/C=C/N(C)C | 8.24% (inactive)
41 | CC(=O)NCc1ccc(S(=O)(=O)NC2CCN(Cc3ccccc3)CC2)cc1 | -8.88% (inactive)
42 | CCn1c(C)cc(=O)cc1-c1ccc(Cl)cc1 | 8.82% (inactive)
43 | CC1(C)CC(N2CCN(C(c3ccccc3)c3ccccc3)CC2)=CC(=[N+]2CCCCC2)C1 | 89.2% (active)
44 | CCCCC(=O)N1CC2(C)CN(C(=O)CCCC)CC(C)(C1)C2=O | -15.8% (inactive)
45 | COc1ccc(-n2nnc3c(=O)n(CC(=O)OCc4ccccc4)cnc32)cc1 | 1.46% (inactive)
46 | CC1CC2=C(CC1/C=N/NC(N)=S)C(C)(C)CCC2 (stereo not given) | 72.7% (active)

Row | SMILES | inhibition
47 | O=C1/C(=C\c2cccnc2)CN(Cc2ccccc2)C/C1=C\c1cccnc1 | 99.3% (active)
48 | O=C(Nc1ccc(S(=O)(=O)Nc2nccs2)cc1)c1cc(-c2ccncc2)nc2ccccc12 | 0.2% (inactive)
49 | CC(=O)Nc1ccccc1C(=O)C(=O)Nc1ccc(F)cc1 | -24.7% (inactive)
50 | CCOc1ccc(NC(=O)c2ccc(NC(=O)CN3C(=O)C(=O)N(CC(C)C)C3=O)cc2)cc1 | -34.9% (inactive)
51 | COc1ccccc1N1CCN(Cc2ccc(OC)c3ccccc23)CC1 | 10.6% (inactive)
52 | CCOC(=O)c1sc2nc(C)nc(Nc3ccc(OC)c(OC)c3)c2c1C | 12.9% (inactive)
53 | CC(=O)c1ccc(NC(=O)C(C)OC(=O)c2ccc(NS(=O)(=O)c3ccc4[nH]c(=O)[nH]c4c3)cc2)cc1 (stereo not given) | 7.04% (inactive)
54 | COC(=O)c1cc(=O)n(-c2c(Cl)cc(C(F)(F)F)cc2Cl)[nH]1 | 5.78% (inactive)
55 | COc1ccc(CCNC(=O)C(=O)NCC2OCCN2S(=O)(=O)c2cccs2)cc1OC (stereo not given) | 1.51% (inactive)
56 | CCOC(=O)c1c(C)[nH]c2c1-c1ccccc1C(=O)C2=O | 95.8% (active)
57 | CCC(Cc1ccccc1)NC(=O)C1CCCCC1 (stereo not given) | 63.1% (active)
58 | CC1CN(C(=O)c2ccccc2NS(=O)(=O)c2cccc([N+](=O)[O-])c2)CC(C)O1 (stereo not given) | -7.72% (inactive)
59 | CC(C)(C)c1cc(C(=O)NN)n(Cc2ccc(Cl)cc2Cl)n1 | -3.86% (inactive)
60 | COc1cc(/C=N/NC(=O)c2cc(-c3ccccc3C)nc3ccccc23)cc(OC)c1O | 3.09% (inactive)
61 | CC(C)c1ccc(C=NNc2ccc([N+](=O)[O-])cn2)cc1 | -110% (inactive)
62 | Cc1ccc(S(=O)(=O)NCCC(=O)NC2CCN(Cc3ccccc3)CC2)cc1 | 3.57% (inactive)
63 | Cc1ccc(S(=O)(=O)N2C[C@@H]3CCCC[C@@H]3[C@@H](C)[C@H]2c2cn(Cc3ccccc3)c3ccc(F)cc23)cc1 | 72.8% (active)
64 | COc1ccc(C(=O)COC(=O)Cn2cnc3c2c(=O)n(C)c(=O)n3C)c(OC)c1 | 3.81% (inactive)
65 | O=C(c1ccccc1)c1ccc2nc(N3CCCCC3)c3nncn3c2c1 | 6.66% (inactive)
66 | CC(=O)Nc1ccc(Nc2c3ccccc3nc3ccccc23)cc1 | 75% (active)
67 | COc1cccc2cc(C(=O)N3CCN(C(=O)c4ccccc4)CC3)c(=O)oc12 | 0.62% (inactive)
68 | CC(C)OCCCNc1ncnc2c1[nH]c1ccc(F)cc12 | 62% (active)
69 | O=C(Cn1cnc2c(nnn2-c2ccccc2)c1=O)N1CCC(Cc2ccccc2)CC1 | -4.74% (inactive)

Row | SMILES | inhibition
70 | CC1(C)CC(=O)c2sc(N)nc2C1 | 4.1% (inactive)
71 | COc1cccc(NC(=O)COC(=O)CCOc2ccccc2OC)c1 | -1.81% (inactive)
72 | COc1ccc(Cn2c(-c3ccc(Cl)cc3)c[n+]3ccccc23)cc1 | 66.8% (active)
73 | C=CC[C@H](CC(=O)OC(C)(C)C)C(=O)OC[C@H]1CCCN1C(=O)[C@H](CC=C)CC(=O)N(CCO)Cc1ccccc1 | 7.8% (inactive)
74 | C/C(=N\Nc1cccc(C(=O)O)c1)c1ccc2c(c1)Nc1ccccc1S2 | -35.5% (inactive)
75 | O=C(CCN1CCCO1)N1CCCC(N2CCN(c3cccc(C(F)(F)F)c3)CC2)C1 (stereo not given) | 8.15% (inactive)
76 | CCCc1c(C(=O)Nc2ccc(F)cc2)cnn1-c1ccccc1 | -12.3% (inactive)
77 | Cc1ccc(COc2ccc(C(=O)NN)cc2)cc1 | -19.9% (inactive)
78 | CN(CC(=O)NC(=O)Nc1ccccc1F)Cc1ccccc1 | -0.74% (inactive)
79 | COc1ccc(Br)cc1/C=N/Nc1ccc(Cl)c(C(=O)O)c1 | 8.66% (inactive)
80 | NC(=O)C1CCN(C(=O)c2cc(S(=O)(=O)N3CCN(c4ccccc4)CC3)ccc2Cl)CC1 | 3.01% (inactive)
81 | COc1ccccc1C(=O)Nc1ccnn1C1CCN(Cc2cnn(C)c2)CC1 | 8.85% (inactive)
82 | Cc1ccc(C)c(NS(=O)(=O)c2c(C)[nH]c(C)c2C(=O)N2CCCCC2)c1 | -12.2% (inactive)
83 | Cc1ccc(-c2ccc(=O)n(CC(=O)NCCCN3CCCCC3)n2)cc1 | 5.01% (inactive)
84 | Cc1cc([N+](=O)[O-])ccc1NCc1cccc([N+](=O)[O-])c1 | 8.75% (inactive)
85 | CC(=O)c1cc2c(cc1NC(=O)CN1CCCCCC1)OCO2 | -2.2% (inactive)
86 | COc1ccc(Cc2nnc(SC)[nH]c2=O)cc1 | -8.83% (inactive)
87 | CCOC(=O)CNC(=O)CSc1nnc(-c2cccc(OC)c2)n1CC | 7.3% (inactive)
88 | O=C(c1cc(COc2ccc(F)c(F)c2)on1)N1CCOCC1 | -41.7% (inactive)
89 | Cc1cc(N2C(=O)C(=O)/C(=C(/O)c3ccccc3)C2c2cccc(Br)c2)no1 (stereo not given) | 7.53% (inactive)
90 | CN(CC(=O)Nc1cccc(F)c1)C(=O)C1=COCCO1 | -13.3% (inactive)

— PubChem BioAssay AID588413 (Sanford-Burnham Center for Chemical Genomics, 2011)
